Active and inactive are the calls of the source. How the calls were made is not given here.
molecular target: Pantothenate synthetase (Mycobacterium tuberculosis (strain ATCC 25618 / H37Rv)) (UniProt P9WIL5); assay: Recombinant Mtb pantothenate synthetase (PanC) inhibitors, coupled enzyme, confirmatory (AID 375); conditions: coupled enzyme assay; at 10 µM, hits give high values;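 further: 0% = full reaction with vehicle and 100% = no enzyme background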
Sequence (P9WIL5 whole entry, looked up): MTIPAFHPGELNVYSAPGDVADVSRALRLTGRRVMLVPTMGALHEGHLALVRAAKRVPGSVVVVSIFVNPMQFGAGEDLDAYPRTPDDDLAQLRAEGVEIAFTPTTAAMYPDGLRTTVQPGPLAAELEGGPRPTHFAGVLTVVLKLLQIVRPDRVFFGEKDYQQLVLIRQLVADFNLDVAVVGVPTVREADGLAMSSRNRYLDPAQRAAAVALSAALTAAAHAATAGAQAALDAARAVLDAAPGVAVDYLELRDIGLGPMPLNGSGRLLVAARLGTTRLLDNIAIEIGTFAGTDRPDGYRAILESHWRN

Question: `O=C(O)/C=C/c1ccc(O)c(O)c1` was tested. Which inhibition did it give?
Answer: The inhibition was 1% (inactive).

Question: With `CCNC(=O)Cn1cnc2c1c(=O)n(C)c(=O)n2C` as the molecule, how does the inhibition read?
Answer: The inhibition was 0% (inactive).

Question: How did the inhibition turn out when `NC(N)=Nc1nc(CSCC/C(N)=N/S(N)(=O)=O)cs1` was run?
Answer: Its inhibition is 0% (inactive).

Question: For `COc1ccc(-c2oc3ncn(CCN4CCOCC4)c(=N)c3c2-c2ccc(OC)cc2)cc1`, which inhibition is on record?
Answer: Its inhibition is 0% (inactive).

Question: `CSC1=C(C#N)C(c2ccc(C)cc2)C2=C(CCCC2=O)N1` (stereo not given) was tested. Which inhibition did it give?
Answer: Its inhibition is 0% (inactive).

Question: With `CCN(Cc1cc2cc(OC)ccc2[nH]c1=O)C(=O)c1ccncc1` as the molecule, how does the inhibition read?
Answer: The inhibition was 4% (inactive).

Question: With `O=C(c1ccncc1)N1CCN(C(=O)c2cccs2)CC1` as the molecule, how does the inhibition read?
Answer: Its inhibition is 6% (inactive).

Question: With `CCC1Oc2ccc(C)cc2N(CC(=O)NCCCN2CCCCC2CC)C1=O` (stereo not given) as the molecule, how does the inhibition read?
Answer: Its inhibition is 4% (inactive).

Question: For `CCOC(=O)N1CCN(c2c(N3CCc4ccccc4C3)c(=O)c2=O)CC1`, which inhibition is on record?
Answer: The inhibition was 0% (inactive).

Question: `Cc1ccc(C(=O)NCc2ccc3c(c2)OCO3)cc1S(=O)(=O)N1CCCCC1` was tested. Which inhibition did it give?
Answer: Its inhibition is 0% (inactive).

Question: With `C[C@H](NC(=O)Nc1ccccc1F)C(=O)O` as the molecule, how does the inhibition read?
Answer: The inhibition was 2% (inactive).

Question: How did the inhibition turn out when `O=c1cc(CN2CCN(c3ccc(F)cc3)CC2)nc2sccn12` was run?
Answer: Its inhibition is 0% (inactive).

Question: Which inhibition does the source give for `CCOc1ccc(-c2cn(S(=O)(=O)c3cccc4nsnc34)nc2N)cc1` here?
Answer: Its inhibition is 0% (inactive).

Question: How did the inhibition turn out when `NC(=O)c1cc(-c2ccccc2)nc(N2CCOCC2)n1` was run?
Answer: Its inhibition is 0% (inactive).

Question: How did the inhibition turn out when `O=C(CSc1ncccn1)c1ccccc1Br` was run?
Answer: Its inhibition is 7% (inactive).

Question: Which inhibition does the source give for `O=C(COC(=O)C12CC3CC(CC(C3)C1)C2)NCc1ccco1` here?
Answer: Its inhibition is 0% (inactive).

Question: How did the inhibition turn out when `COc1ccc(N(C(=O)c2ccco2)S(=O)(=O)c2cc(OC)ccc2OC)cc1` was run?
Answer: Its inhibition is 0% (inactive).

Question: Which inhibition does the source give for `Cc1cc(C(=O)CSCc2nnc3n(CCC(C)C)c(=O)c4ccccc4n23)c(C)n1C` here?
Answer: Its inhibition is 8% (inactive).

Question: For `COc1ccc(NC(=O)c2cc(C3CC3)on2)c(OC)c1`, which inhibition is on record?
Answer: The inhibition was 0% (inactive).

Question: How did the inhibition turn out when `CC1Oc2ccccc2N(CC(=O)NCc2cccs2)C1=O` (stereo not given) was run?
Answer: The inhibition was 0% (inactive).

Question: With `COC(=O)CNc1nc(C2CC2)nc2c1nnn2Cc1ccccc1Cl` as the molecule, how does the inhibition read?
Answer: The inhibition was 6% (inactive).

Question: `CCOC(=O)c1cc2c(=O)n3cccc(C)c3nc2n(Cc2ccco2)c1=NC(=O)c1cccnc1` was tested. Which inhibition did it give?
Answer: The inhibition was 0% (inactive).

Question: How did the inhibition turn out when `CCCOc1ccc(N2C(=O)CC(SCCN)C2=O)cc1` (stereo not given) was run?
Answer: Its inhibition is 0% (inactive).

Question: Which inhibition does the source give for `COC(=O)c1sc(S(=O)(=O)Nc2ccc3cn[nH]c3c2)c(C(=O)OC)c1C` here?
Answer: Its inhibition is 0% (inactive).

Question: `COc1cc2c(cc1OC)CN(C(=O)COc1ccc(C#N)cc1)CC2` was tested. Which inhibition did it give?
Answer: Its inhibition is 0% (inactive).

Question: `CCc1cc2ccc(C)cc2nc1SCC(=O)N1CCN(C(=O)c2ccco2)CC1` was tested. Which inhibition did it give?
Answer: The inhibition was 0% (inactive).

Question: Which inhibition does the source give for `COC(=O)C1=C(C)N(c2ccc(C(=O)OC)cc2)C(=O)C1` here?
Answer: The inhibition was 0% (inactive).

Question: Which inhibition does the source give for `CCOc1ccc(Cl)cc1S(=O)(=O)N1CCCC1` here?
Answer: The inhibition was 0% (inactive).

Question: Which inhibition does the source give for `CCOC(=O)c1c(NC(=O)CSc2nc3c(c(=O)n(C)c(=O)n3C)n2C(C)C)sc(C)c1C` here?
Answer: Its inhibition is 10% (inactive).

Question: `O=c1c(F)cn(C2CCCO2)c(=O)n1Cc1c(F)cccc1Cl` (stereo not given) was tested. Which inhibition did it give?
Answer: Its inhibition is 0% (inactive).

Question: With `O=C(CSc1n[nH]c(=O)[nH]c1=O)c1ccccc1` as the molecule, how does the inhibition read?
Answer: Its inhibition is 0% (inactive).

Question: For `COc1cccc(N2CCN(CC(=O)c3c[nH]c4ccc(OC)cc34)CC2C)c1` (stereo not given), which inhibition is on record?
Answer: Its inhibition is 2% (inactive).

Question: `O=C(COc1nnnc2ccccc12)N1CCCc2ccccc21` was tested. Which inhibition did it give?
Answer: Its inhibition is 0% (inactive).

Question: How did the inhibition turn out when `Cc1c(C(=O)NCc2cccnc2)oc2ccc(S(=O)(=O)N3CCCCC3)cc12` was run?
Answer: Its inhibition is 0% (inactive).

Question: How did the inhibition turn out when `COc1ccc2c(C)nc(Nc3nc(C)cc(C)n3)nc2c1` was run?
Answer: Its inhibition is 6% (inactive).

Question: With `CCOC(=O)c1sc(NC(=O)CSc2nnc(-c3ccco3)n2CC)c(C(=O)OCC)c1C` as the molecule, how does the inhibition read?
Answer: The inhibition was 0% (inactive).

Question: Which inhibition does the source give for `COc1cc2c(cc1NC(=O)COC(=O)Cn1cnc3ccccc31)oc1ccccc12` here?
Answer: Its inhibition is 0% (inactive).

Question: For `CS(=O)(=O)N(Cc1ccco1)CC(O)Cn1c2ccccc2c2ccccc21` (stereo not given), which inhibition is on record?
Answer: The inhibition was 0% (inactive).

Question: For `CC1(C)CC(CCNC(=O)c2ccco2)CC(C)(C)N1`, which inhibition is on record?
Answer: Its inhibition is 0% (inactive).

Question: For `CCn1c(SCC(=O)N2CCCc3ccccc32)nnc1-c1cccs1`, which inhibition is on record?
Answer: Its inhibition is 0% (inactive).
